Results filed as inconclusive are left out. Calls of active or inactive are those of the source. Rule for the calls, unless noted: active = hit-call score of the fitted dose curve at least 0.9, where 1 is the maximum; inactive = score below 0.9.
What was measured:
[1] = ATG_CRE_CIS: Attagene CIS-FACTORIAL HepG2 Assay for human cAMP Responsive Element (CRE) binding protein 3 (AID 2282926); details: HepG2 CRE cis-reporter, Attagene multiplexed mRNA; actives raise or lower the signal
Summary of the method: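 Human liver HepG2, transient MRTU transfection, 24 h compound exposure. Total RNA → oligo(dT) RT → PCR → 6-FAM primer extension → HpaI cut → CE. Activity called both directions vs DMSO.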

[2] = ATG_DR4_LXR_CIS: Attagene CIS-FACTORIAL HepG2 Assay for human Liver X Receptor (LXR), DR4 submotif (AID 2282929); details: HepG2 Attagene DR4 cis-reporter, mRNA transcription; actives raise or lower the signal
Summary of the method: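 Measures endogenous transcription factor activity via a DR4-driven reporter transcript in human HepG2 cells. Compounds incubated 24 h; mRNA quantified by RT-PCR and capillary electrophoresis, analysed as gain or loss of signal versus DMSO.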

[3] = ATG_AP_1_CIS: Attagene CIS-FACTORIAL HepG2 Assay for human Activator Protein 1 (AP-1) (AID 2282931); details: HepG2 Attagene cis-factorial AP-1 reporter mRNA; actives raise or lower the signal
Summary of the method: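 Bidirectional concentration-response fitting against DMSO controls. Underlying signal: reporter mRNA from cis-promoter constructs in transiently transfected HepG2, measured after 24 h by RT-PCR and capillary electrophoresis.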

[4] = ATG_Ets_CIS: Attagene CIS-FACTORIAL HepG2 Assay for human Erythroblast Transformation Specific (ETS) (AID 2282941); details: HepG2 ETS cis-reporter transcription, actives raise or lower the signal
Summary of the method: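 Human HepG2 hepatoma cells were transiently transfected with promoter-driven reporter constructs and treated for 24 hours. Reporter transcripts were quantified by RT-PCR with fluorescent primer extension; bidirectional curve fitting used DMSO as reference.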

[5] = target: Hypoxia-inducible factor 1-alpha (Homo sapiens) (UniProt Q16665); assay: ATG_HIF1a_CIS: Attagene CIS-FACTORIAL HepG2 Assay for human Hypoxia Inducible Factor 1 (HIF1A) (AID 2282951); details: HepG2 Attagene cis-factorial HIF1a reporter transcription; actives raise or lower the signal
Summary of the method: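 In this multiplexed cell assay, HepG2 cells bearing transfected cis reporters are dosed for 24 h and reporter mRNA is read by RT-PCR plus capillary electrophoresis; signal increases and decreases are both scored against DMSO.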

[6] = target: Heat shock factor protein 1 (Homo sapiens) (UniProt Q00613); assay: ATG_HSE_CIS: Attagene CIS-FACTORIAL HepG2 Assay for human Heat Shock Transcription Factor 1 (HSE) (AID 2282953); details: HepG2 HSE cis-reporter, Attagene RNA transcription; actives raise or lower the signal
Summary of the method: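 Endogenous transcription factor activity captured via cis-promoter reporter units transfected into HepG2; treatment lasted 24 h. Fluorescence intensity of reporter fragments analysed with bidirectional curve fitting, DMSO baseline.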

[7] = target: Signal transducer and activator of transcription 3 (Homo sapiens) (UniProt P40763); assay: ATG_STAT3_CIS: Attagene CIS-FACTORIAL HepG2 Assay for human Signal Transducer and Activator of Transcription 3 (STAT3) (AID 2282963); details: HepG2, Attagene cis-factorial STAT3 reporter transcription; actives raise or lower the signal
Summary of the method: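 HepG2 cells transiently transfected with cis-element-driven multiple reporter transcription units; after 24 h chemical exposure, reporter mRNA measured by RT-PCR, 6-FAM primer-extension labelling, HpaI digestion and capillary electrophoresis. Bidirectional fitting versus DMSO baseline.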

[8] = ATG_TA_CIS: Attagene CIS-FACTORIAL HepG2 Assay for human TA Basal Promoter (AID 2282964); details: HepG2 Attagene CIS-factorial TA basal promoter reporter; actives raise or lower the signal
Summary of the method: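 Fluorescence from labelled RT-PCR reporter fragments, separated by capillary electrophoresis, gives the signal. Cells: HepG2 transiently carrying multiple reporter units, 24 h chemical dosing. Gain or loss relative to DMSO.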

[9] = ATG_TCF_b_cat_CIS: Attagene CIS-FACTORIAL HepG2 Assay for human T-Cell-Factor with beta-catenin (TCF/b-cat) (AID 2282965); details: HepG2 TCF/beta-catenin cis-reporter transcription, actives raise or lower the signal
Summary of the method: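 Using capillary electrophoresis as the read-out, labelled reporter cDNA fragments from transiently transfected HepG2 were sized and quantified. Exposure lasted 24 hours; activity in either direction was referenced to DMSO.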

[10] = ATG_TAL_CIS: Attagene CIS-FACTORIAL HepG2 Assay for human TAL Basal Promoter (AID 2282966); details: HepG2 Attagene cis-factorial TAL promoter reporter; actives raise or lower the signal;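 note: background control endpoint measuring basal TAL promoter reporter mRNA not a specific factor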
Summary of the method: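 Fluorescence of labelled reporter cDNA fragments, resolved by capillary electrophoresis, gave the readout. Human HepG2 liver cells carried transiently transfected cis-element reporter units and were treated for 24 hours; activity was fitted bidirectionally against DMSO.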

[11] = target: X-box-binding protein 1 (Homo sapiens) (UniProt P17861); assay: ATG_Xbp1_CIS: Attagene CIS-FACTORIAL HepG2 Assay for human X-box Binding Protein 1 (XBP1) (AID 2282972); details: HepG2 XBP1 cis-element reporter, Attagene multiplex; actives raise or lower the signal
Summary of the method: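 Fluorescence-labelled cDNA fragments from reporter transcripts, separated by capillary electrophoresis, give the signal. Source: HepG2 cells transfected with promoter-driven reporter units, harvested 24 h post-dose. DMSO served as reference for bidirectional curve fitting.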

[12] = target: Transcriptional activator Myb (Homo sapiens) (UniProt P10242); assay: ATG_Myb_CIS: Attagene CIS-FACTORIAL HepG2 Assay for human Myeloblastosis (Myb) Proto-Oncogene Transcription Factor (AID 2282986); details: HepG2 Attagene CIS-FACTORIAL Myb reporter transcription; actives raise or lower the signal
Summary of the method: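 Fluorescence signals from capillary electrophoresis of RT-PCR-amplified reporter cDNA give the read-out. Cells: HepG2 transfected with multiple cis-regulated reporter units. Exposure lasts 24 hours; DMSO defines baseline for gain or loss of signal.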

[13] = ATG_NFI_CIS: Attagene CIS-FACTORIAL HepG2 Assay for human Nuclear Factor I (NFI) (AID 2282989); details: HepG2 cis-regulatory reporter, NFI response element transcription; actives raise or lower the signal
Summary of the method: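 Cells: human liver HepG2, transiently transfected with promoter-regulated reporter transcription units. Exposure 24 h. Detection: fluorescent RT-PCR products separated by capillary electrophoresis, normalised to DMSO negative control.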

[14] = target: Myc proto-oncogene protein (Homo sapiens) (UniProt P01106); assay: ATG_Myc_CIS: Attagene CIS-FACTORIAL HepG2 Assay for human Myelocytomatosis (Myc) Proto-Oncogene Transcription Factor (AID 2282990); details: HepG2, Attagene cis-reporter transcription factor activity; actives raise or lower the signal
Summary of the method: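 Multiplexed cis-reporter transcription in HepG2 cells after 24 h chemical treatment. Reporter mRNA measured by RT-PCR and capillary electrophoresis fluorescence; activity fitted bidirectionally against DMSO control.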

[15] = ATG_NRF2_ARE_CIS: Attagene CIS-FACTORIAL HepG2 Assay for human Nuclear Factor Erythroid 2 Related Factor 2 (NFR2) response to Antioxidant Response Elements (ARE) (AID 2282992); details: HepG2 Attagene ARE/NRF2 reporter, transcription factor activity; actives raise or lower the signal
Summary of the method: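 Multiplexed reporter mRNA profiling in HepG2 after a 24 h chemical exposure. Curves fitted in both directions relative to DMSO negative control.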

[16] = ATG_Oct_MLP_CIS: Attagene CIS-FACTORIAL HepG2 Assay for human Octamer-Binding Transcription Factor (Oct) (AID 2282993); details: HepG2 Attagene cis-factorial Oct reporter, mRNA; actives raise or lower the signal
Summary of the method: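 HepG2, transient MRTU transfection, cis promoter elements; 24 h dosing; RT-PCR/CE fluorescence read-out of reporter mRNA; fit both directions vs DMSO.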

[17] = target: Cellular tumor antigen p53 (Homo sapiens) (UniProt P04637); assay: ATG_p53_CIS: Attagene CIS-FACTORIAL HepG2 Assay for human p53 Transcription Factor (AID 2282994); details: HepG2 p53 cis-element reporter, Attagene mRNA; actives raise or lower the signal
Summary of the method: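 Multiplexed reporter mRNA assay in human HepG2 liver cells; cis-regulated units report endogenous factor activity. Values come from bidirectional curve fitting against DMSO negative control after 24 h treatment.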

[18] = target: Nuclear receptor subfamily 1 group I member 2 (Homo sapiens) (UniProt O75469); assay: ATG_PXR_TRANS: Attagene TRANS-FACTORIAL HepG2 Assay for human Pregnane X Receptor (PXR) (AID 2283008; active = hit-call score of the fitted dose curve at least 0.9, where 1 is the maximum)
Summary of the method: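 Measures mRNA induction of a GAL4-UAS-driven reporter in human HepG2 cells transiently expressing PXR fused to Gal4, following 24 h treatment. DMSO served as negative control and baseline.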

[19] = ATG_XTT_Cytotoxicity: Cytotoxicity Assessment in the Attagene TRANS-FACTORIAL HepG2 Assay (AID 2283584; active = hit-call score of the fitted dose curve at least 0.9, where 1 is the maximum)
Summary of the method: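 Cells: human HepG2, transiently transfected with MRTU reporter constructs. Exposure 24 h. Readout: XTT, cell number. Baseline/neg ctrl DMSO; loss-of-signal scored.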

[20] = target: Paired box protein Pax-6 (Homo sapiens) (UniProt P26367); assay: ATG_Pax6_CIS: Attagene CIS-FACTORIAL HepG2 Assay for human Paired Box 6 (PAX6) (AID 2282956); details: HepG2 CIS-FACTORIAL PAX6 reporter transcription, RNA readout; actives raise or lower the signal
Summary of the method: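 Multiplexed cis-reporter HepG2 system; 24 h treatment; reporter mRNA read by RT-PCR/CE fluorescence; bidirectional fit vs DMSO.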

Measured: AC50

Heat shock factor protein 1 (Homo sapiens), sequence (Q00613 whole entry, looked up, the tested form may be a part): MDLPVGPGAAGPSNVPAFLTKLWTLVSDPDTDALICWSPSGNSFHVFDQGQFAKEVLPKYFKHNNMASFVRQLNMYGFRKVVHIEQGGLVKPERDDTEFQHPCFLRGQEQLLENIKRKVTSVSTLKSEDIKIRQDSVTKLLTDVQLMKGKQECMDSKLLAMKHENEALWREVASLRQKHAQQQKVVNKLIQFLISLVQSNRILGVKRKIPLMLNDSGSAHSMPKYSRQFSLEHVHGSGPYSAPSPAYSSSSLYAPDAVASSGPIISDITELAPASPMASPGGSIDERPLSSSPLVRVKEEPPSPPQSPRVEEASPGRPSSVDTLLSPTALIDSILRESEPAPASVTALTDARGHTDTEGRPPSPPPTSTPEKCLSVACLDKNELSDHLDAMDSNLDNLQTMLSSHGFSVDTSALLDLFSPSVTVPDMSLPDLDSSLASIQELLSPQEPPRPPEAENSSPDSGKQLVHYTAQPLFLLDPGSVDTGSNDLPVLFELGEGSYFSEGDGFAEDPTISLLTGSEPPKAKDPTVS
Myc proto-oncogene protein (Homo sapiens), sequence (P01106 whole entry, looked up): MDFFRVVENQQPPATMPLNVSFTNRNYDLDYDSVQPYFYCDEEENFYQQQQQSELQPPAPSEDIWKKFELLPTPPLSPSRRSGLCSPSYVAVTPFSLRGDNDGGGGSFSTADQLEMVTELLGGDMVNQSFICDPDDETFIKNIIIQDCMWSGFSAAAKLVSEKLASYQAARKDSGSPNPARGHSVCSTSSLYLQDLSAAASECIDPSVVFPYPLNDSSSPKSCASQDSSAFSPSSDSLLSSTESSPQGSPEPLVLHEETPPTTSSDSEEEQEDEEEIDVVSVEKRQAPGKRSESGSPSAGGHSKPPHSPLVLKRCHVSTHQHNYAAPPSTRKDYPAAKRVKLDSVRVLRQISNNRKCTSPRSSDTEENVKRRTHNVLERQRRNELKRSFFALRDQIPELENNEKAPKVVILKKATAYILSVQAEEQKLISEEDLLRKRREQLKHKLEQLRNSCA
X-box-binding protein 1 (Homo sapiens), sequence (P17861 whole entry, looked up, the tested form may be a part): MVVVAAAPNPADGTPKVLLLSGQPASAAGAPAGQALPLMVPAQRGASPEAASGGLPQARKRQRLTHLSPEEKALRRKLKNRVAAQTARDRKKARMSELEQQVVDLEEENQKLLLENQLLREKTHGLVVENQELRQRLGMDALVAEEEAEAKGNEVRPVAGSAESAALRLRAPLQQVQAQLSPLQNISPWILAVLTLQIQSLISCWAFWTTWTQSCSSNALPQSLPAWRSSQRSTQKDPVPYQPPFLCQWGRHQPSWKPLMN
Nuclear receptor subfamily 1 group I member 2 (Homo sapiens), sequence (O75469 whole entry, looked up, the tested form may be a part): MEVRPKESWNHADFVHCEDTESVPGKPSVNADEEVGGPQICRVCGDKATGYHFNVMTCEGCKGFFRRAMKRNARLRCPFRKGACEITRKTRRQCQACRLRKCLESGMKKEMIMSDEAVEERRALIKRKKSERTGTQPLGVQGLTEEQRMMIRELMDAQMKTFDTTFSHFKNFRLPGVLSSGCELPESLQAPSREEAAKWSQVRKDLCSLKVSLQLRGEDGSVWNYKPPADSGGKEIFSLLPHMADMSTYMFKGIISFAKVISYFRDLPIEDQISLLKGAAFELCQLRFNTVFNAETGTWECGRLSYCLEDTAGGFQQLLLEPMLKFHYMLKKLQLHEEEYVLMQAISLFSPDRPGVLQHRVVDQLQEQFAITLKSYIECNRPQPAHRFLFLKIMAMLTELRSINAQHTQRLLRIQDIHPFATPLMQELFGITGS
Signal transducer and activator of transcription 3 (Homo sapiens), sequence (P40763 whole entry, looked up): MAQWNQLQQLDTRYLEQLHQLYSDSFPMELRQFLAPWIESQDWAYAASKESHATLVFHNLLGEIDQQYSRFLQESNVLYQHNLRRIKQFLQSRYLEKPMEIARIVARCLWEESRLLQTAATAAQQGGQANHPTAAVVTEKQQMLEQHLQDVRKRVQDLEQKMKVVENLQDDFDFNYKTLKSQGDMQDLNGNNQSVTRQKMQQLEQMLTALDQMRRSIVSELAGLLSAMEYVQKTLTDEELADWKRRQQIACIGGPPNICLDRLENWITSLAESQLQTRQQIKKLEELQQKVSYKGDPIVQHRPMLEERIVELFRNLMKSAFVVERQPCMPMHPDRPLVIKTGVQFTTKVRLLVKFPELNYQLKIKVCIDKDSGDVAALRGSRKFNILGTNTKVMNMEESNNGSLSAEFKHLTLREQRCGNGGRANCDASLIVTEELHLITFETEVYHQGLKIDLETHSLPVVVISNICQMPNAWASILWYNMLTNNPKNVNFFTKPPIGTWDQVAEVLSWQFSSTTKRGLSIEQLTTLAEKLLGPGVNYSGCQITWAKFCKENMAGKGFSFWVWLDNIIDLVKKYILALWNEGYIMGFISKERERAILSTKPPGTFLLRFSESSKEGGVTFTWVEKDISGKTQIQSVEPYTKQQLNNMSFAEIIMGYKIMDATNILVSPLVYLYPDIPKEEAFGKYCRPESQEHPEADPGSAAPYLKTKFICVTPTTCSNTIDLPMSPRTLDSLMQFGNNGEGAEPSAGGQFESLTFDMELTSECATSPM
Hypoxia-inducible factor 1-alpha (Homo sapiens), sequence (Q16665 whole entry, looked up): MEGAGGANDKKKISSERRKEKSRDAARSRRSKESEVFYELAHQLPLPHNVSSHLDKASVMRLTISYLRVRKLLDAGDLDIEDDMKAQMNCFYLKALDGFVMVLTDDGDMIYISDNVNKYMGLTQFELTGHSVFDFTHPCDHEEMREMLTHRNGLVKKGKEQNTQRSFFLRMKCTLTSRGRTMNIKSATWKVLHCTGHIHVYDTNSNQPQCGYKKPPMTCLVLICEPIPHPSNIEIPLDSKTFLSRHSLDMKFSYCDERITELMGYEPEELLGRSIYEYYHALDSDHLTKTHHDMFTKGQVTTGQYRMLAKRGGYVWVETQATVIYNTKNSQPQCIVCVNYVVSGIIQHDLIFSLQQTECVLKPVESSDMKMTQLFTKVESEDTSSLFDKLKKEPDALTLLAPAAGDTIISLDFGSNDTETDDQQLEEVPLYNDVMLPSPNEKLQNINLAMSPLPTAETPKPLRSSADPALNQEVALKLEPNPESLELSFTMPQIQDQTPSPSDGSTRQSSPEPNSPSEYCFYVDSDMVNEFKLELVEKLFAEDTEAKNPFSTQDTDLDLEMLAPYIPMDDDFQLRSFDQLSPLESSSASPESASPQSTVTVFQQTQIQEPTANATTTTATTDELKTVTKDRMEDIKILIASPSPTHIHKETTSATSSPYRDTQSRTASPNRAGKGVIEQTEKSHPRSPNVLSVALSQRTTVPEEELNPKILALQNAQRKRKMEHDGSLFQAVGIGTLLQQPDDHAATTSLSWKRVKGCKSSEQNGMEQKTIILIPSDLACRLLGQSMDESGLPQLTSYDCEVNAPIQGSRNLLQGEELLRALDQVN
Transcriptional activator Myb (Homo sapiens), sequence (P10242 whole entry, looked up): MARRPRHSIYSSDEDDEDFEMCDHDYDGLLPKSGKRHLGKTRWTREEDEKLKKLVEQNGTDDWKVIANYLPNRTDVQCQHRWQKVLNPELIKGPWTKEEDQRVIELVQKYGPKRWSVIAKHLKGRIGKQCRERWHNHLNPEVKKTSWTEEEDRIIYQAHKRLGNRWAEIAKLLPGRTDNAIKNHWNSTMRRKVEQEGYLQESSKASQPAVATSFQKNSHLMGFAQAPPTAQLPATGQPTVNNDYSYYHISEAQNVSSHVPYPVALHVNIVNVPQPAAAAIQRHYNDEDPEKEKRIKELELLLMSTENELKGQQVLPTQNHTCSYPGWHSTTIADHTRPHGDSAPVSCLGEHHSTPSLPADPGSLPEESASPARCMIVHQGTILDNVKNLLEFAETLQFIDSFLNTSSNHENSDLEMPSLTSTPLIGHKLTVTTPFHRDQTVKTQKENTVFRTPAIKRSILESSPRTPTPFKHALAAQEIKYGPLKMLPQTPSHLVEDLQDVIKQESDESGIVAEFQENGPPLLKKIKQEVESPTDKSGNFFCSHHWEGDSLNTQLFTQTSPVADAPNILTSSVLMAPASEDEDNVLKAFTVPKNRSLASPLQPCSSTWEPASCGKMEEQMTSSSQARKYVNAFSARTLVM
Paired box protein Pax-6 (Homo sapiens), sequence (P26367 whole entry, looked up): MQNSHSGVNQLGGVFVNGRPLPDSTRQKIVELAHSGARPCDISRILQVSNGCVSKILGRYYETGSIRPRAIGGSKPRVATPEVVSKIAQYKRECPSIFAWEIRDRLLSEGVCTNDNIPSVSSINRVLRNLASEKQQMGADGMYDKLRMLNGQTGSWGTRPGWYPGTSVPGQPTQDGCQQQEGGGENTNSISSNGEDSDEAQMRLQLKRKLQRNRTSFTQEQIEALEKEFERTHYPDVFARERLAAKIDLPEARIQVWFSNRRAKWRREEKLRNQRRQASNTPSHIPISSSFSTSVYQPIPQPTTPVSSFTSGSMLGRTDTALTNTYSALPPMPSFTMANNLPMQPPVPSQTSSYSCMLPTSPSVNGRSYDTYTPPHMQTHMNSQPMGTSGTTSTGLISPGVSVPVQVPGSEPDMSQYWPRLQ
Cellular tumor antigen p53 (Homo sapiens), sequence (P04637 whole entry, looked up): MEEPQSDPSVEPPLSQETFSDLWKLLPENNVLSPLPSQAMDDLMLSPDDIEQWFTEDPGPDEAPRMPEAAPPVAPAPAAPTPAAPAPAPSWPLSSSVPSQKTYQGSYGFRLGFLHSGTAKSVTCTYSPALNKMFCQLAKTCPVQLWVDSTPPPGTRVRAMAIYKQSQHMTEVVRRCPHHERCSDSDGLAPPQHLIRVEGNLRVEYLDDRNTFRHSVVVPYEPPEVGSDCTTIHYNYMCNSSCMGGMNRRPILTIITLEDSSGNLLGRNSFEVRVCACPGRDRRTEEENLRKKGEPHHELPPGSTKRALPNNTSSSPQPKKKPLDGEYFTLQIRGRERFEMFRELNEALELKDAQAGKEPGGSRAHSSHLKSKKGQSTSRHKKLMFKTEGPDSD

C=CC(C)(CCC=C(C)C)OC(=O)c1ccccc1 (configuration not stated)
active: [2] 34.2 µM | [3] 127 µM | [14] 131 µM | [15] 98 µM | [18] 8.68 µM
not listed: [20]
inactive: all other assays above

CC[N+](CC)(CC(=O)Nc1c(C)cccc1C)Cc1ccccc1
not listed: [6] | [15] | [17]
inactive: all other assays above

CC(=O)CCc1ccccc1
not listed: [4] | [20]
inactive: all other assays above

O=[N+]([O-])c1ccc2nc[nH]c2c1
not listed: [17] | [18]
inactive: all other assays above
